Compound activity: PubChem, National Center for Advancing Translational Sciences (NCATS)
The full list was thinned out, with hits kept by preference.
KDM5B inhibitor: inhibitors of human KDM5B histone demethylase; Q9UGL1; KDM5B demethylase, FDH-coupled NADH fluorescence (FDH is formaldehyde dehydrogenase); Potency, µM (highest dose often 57.7 µM), most hits filed as inhibitors; 2.6% of 220,000 active; AID 1347165; active means well fitted inhibition curve with a large enough effect; further: nearly all actives have a fitted effect of over 70% in size
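KDM5BΔAP (200 nM final) in 50 mM HEPES pH 7.5, 0.01% Tween-20 was preincubated 10 min at RT with compound over a concentration range. Substrate mix (H3K4me3 12.5 µM, α-KG 25 µM, Fe²⁺, ascorbate, NAD⁺, FDH) was added, and NADH fluorescence change over 30 min gave dose-response curves.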
Numbers stand for hits; i = inactive.

SMILES	KDM5B inhibitor
CC(=O)N1Cc2ccccc2CC2(CCCN(CC3CCNC3)C2)C1 (centres undefined)	25µM
COc1ccc(CCNC(=O)C2CC(=O)N(c3n[nH]c4cccc(F)c34)C2)cc1OC (centres undefined)	i
N#Cc1ccc(NCCNc2cnccn2)nc1	i
CCCCCC(=O)N1CCN(CCNc2cc(=O)oc3ccccc23)CC1	i
N#Cc1c(NC(=O)CSc2ccccn2)sc2c1CCCC2	i
CC(C)C(Sc1nnc(-c2cccnc2)o1)C(=O)NCc1cccnc1 (centres undefined)	i
Clc1ccc(CO/N=C/c2ccc(OCc3ccccc3)cc2)c(Cl)c1	i
O=S(=O)(Cc1noc([C@@H]2C[C@@H](O)CN2Cc2cc3ccccc3o2)n1)c1ccc(F)cc1	i
O=C(COc1ccc(F)cc1)N1CCOc2ccc(CN3CCc4ccccc4C3)cc2C1	i
Cc1ccc(C(C)C)c(OCC(O)CNCc2ccccc2)c1 (centres undefined)	i
Cc1ccc(C(=O)N2CC(N(Cc3cccnc3)S(C)(=O)=O)C2)s1	i
CCCC(C)(C)NC(=O)Cc1cc(OC)c(OC)c(OC)c1	i
COc1cc(OC)cc(C(=O)NC(C)(C)CC(C)(C)C)c1	i
O=C(CCc1nnc2ccc(NCc3ccco3)nn12)Nc1ccc2c(c1)OCO2	i
CCOC(=O)c1c(NC(=O)CCN2CCCCC2)sc2c1CC(C)(C)OC2	i
COC(=O)c1cc(-c2ccc(OC)c(OC)c2)nc2ccc(C)cc12	i
Cc1cc(C(=O)NCc2ccc3c(c2)OCO3)c(C)o1	i
O=C(/C=C/c1ccccc1Cl)Nc1ccccc1-c1ccccc1	i
O=C(Cn1c(=O)n(CCc2ccccc2)c(=O)c2sccc21)c1ccccc1Cl	i
CC(C)n1nc(OC(C)(C)C(=O)NCc2cnccn2)c2cc(CN3CCOCC3)ccc21	i
Cn1cc(C(=O)N2CCC3(CC2)CN(c2ncccn2)CC3CO)cn1 (centres undefined)	25µM
CN1C[C@H](C(=O)Nc2cccc(F)c2)C[C@H]1c1cccc(C(F)(F)F)c1	i
O=C(CN(C1CCCCC1)S(=O)(=O)c1ccc(Br)cc1)Nc1ccc(F)cc1F	i
S=C(NCCC(c1ccccc1)c1ccccc1)Nc1ccc(Cl)c(Cl)c1	i
O=C(NCCc1ccc(Cl)cc1)c1nc(-c2cccc(C(F)(F)F)c2)c2ccccn12	25µM
SMILES	KDM5B inhibitor
O=C(NCC(c1cccs1)N1CCCCCC1)c1cc(=O)c2cc(Br)ccc2o1 (centres undefined)	i
COc1ccc(C(=O)N2CCCC3(C2)Nc2cccnc2NC3=NCc2ccccc2)cc1 (centres undefined)	28µM
COCc1nncn1C1CCN(S(=O)(=O)c2ccc(C)c(Cl)c2)CC1	i
O=C(NCc1ccccc1)C1CC(=O)N(c2n[nH]c3cccc(F)c23)C1 (centres undefined)	i
COc1ccc(NS(=O)(=O)c2cc(C(=O)N3CCCC3)cs2)cc1	i
COc1ccccc1CNC(=O)C1(CCO)CCN(Cc2ccccc2)C1 (centres undefined)	i
CCC1CCCCN1C(=O)C1CC1 (centres undefined)	i
COC(=O)c1nc2n(n1)C(c1ccccc1Cl)C(C(=O)Nc1ccc(Cl)cc1)=C(C)N2 (centres undefined)	i
O=C1Nc2ccc(-c3ccc(F)cc3F)cc2C(=O)N2CC[C@H](NC(=O)N3CCOCC3)[C@@H]12	i
O=C(c1cccnc1-c1nc2ccccc2s1)N1CCOCC1	i
CCc1ccccc1NC(=O)c1cc2c(N3CCSCC3)nc(C)cn2n1	28µM
N#Cc1ccccc1COC(=O)c1ccc(Cl)cc1	i
COc1ccc(C(=O)NCCONC(=O)c2ccc(OC)cc2)cc1	i
O=C(NCc1nnc2ccc(-c3ccccc3)nn12)c1ccccc1F	28µM
Cc1nnnn1-c1cccc(C(=O)N2CCCC3(CC2)CNC(=O)O3)c1 (centres undefined)	i
COCCN1CCOc2nc(-c3cccc(OC(F)(F)F)c3)ncc2C1=O	i
CCCCCCCNC(=O)CCC(=O)NCCCOC(C)C	i
O=C(COc1ccc(Cl)cc1)Nc1ccc2oc(-c3ccccc3)nc2c1	i
Cc1c(C(=O)NCc2ccc(Cl)cc2)sc2nc3n(c(=O)c12)CCCC3	i
Nc1nccnc1C(=O)NCCCNc1ccc(C(F)(F)F)cn1	i
COc1ccccc1C(=O)NC1CCN(c2nnc3ccccn23)CC1	28µM
CCOC(=O)CCCOc1cccn2c(=O)c(-c3cc(C)n(-c4ccc(Cl)cc4)n3)c(C)nc12	25.1µM
COc1cccc(-c2nc(-c3c(C)noc3C)cc3c2cc(C)n3C)c1OC	35µM
CCCn1cc2c3c(cccc31)CN(C(=O)COc1ccc(F)cc1)CC2	32µM
NC(=O)C1CCN(C(=O)c2cc(-c3ccccc3)nc3ccccc23)CC1	i
O=C(C(Sc1n[nH]c(-c2ccccc2)n1)c1ccccc1)N1CCOCC1 (centres undefined)	i
CS(=O)(=O)N[C@H]1C[C@H]2C(=O)Nc3ccc(-c4cccs4)cc3C(=O)N2C1	40µM
CN(C)c1ccc(C(=O)NC2CCN(c3cc(-c4cccs4)[nH]n3)CC2)cc1	i
Nc1ccc2ncnc(N3CCCC3)c2c1	28µM
